These results are taken from ChEMBL document CHEMBL1157539, “Thousands of chemical starting points for antimalarial lead identification” (Nature, 2010).

Common to all, as to type: functional
The test system of experiment [1] is Plasmodium falciparum. Briefly: GSK_TCMDC: Inhibition of Plasmodium falciparum 3D7 in whole red blood cells, using parasite LDH activity as an index of growth. Test compounds present at 2uM.
Experiment [2] deals with Plasmodium falciparum. The experiment in a line: GSK_TCMDC: Inhibition of Plasmodium falciparum Dd2 in whole red blood cells, using parasite LDH activity as an index of growth. Test compounds present at 2uM.
The subject of another experiment is HepG2. Briefly: GSK_TCMDC: Percent inhibition of human HepG2 cell line. Test compounds present at 10uM.

Broadly, the Inhibition is the drop in the measured response relative to a control, in per cent. The low end stands for little suppression, the high end for strong suppression.

With `CC(C)CNC(=O)CN1C(=O)C(c2ccccc2)(c2ccccc2)N=C1N`, the results for the Inhibition with Plasmodium falciparum [1], in the experiment on Plasmodium falciparum [2] and in the experiment with HepG2 were 94%, 46% and 15%, respectively.
In the case of `Cl.Oc1cc(Nc2ccnc3ccc(I)cc23)c(F)cc1Cl`, the figures for the Inhibition in the experiment with Plasmodium falciparum [1], in the experiment with Plasmodium falciparum [2] and in the experiment with HepG2 were 95%, 13% and 20%, respectively.
In the case of `Cc1[nH]c(C)c(-c2ccc(Oc3ccc(Cl)cc3)cc2)c(=O)c1Br`, the Inhibition with Plasmodium falciparum [1] was 97%; with Plasmodium falciparum [2] it was 96%; in the experiment on HepG2, 12%.
`Cc1cc(N(C)C)nc(Nc2ccc(NC(=O)c3ccc(Br)o3)cc2)n1`: the Inhibition is 100% in the experiment on Plasmodium falciparum [1], 57% in the experiment with Plasmodium falciparum [2] and 1% in the experiment on HepG2.
For the compound `Oc1cc2c(cc1CN1CCN(Cc3ccc(Cl)s3)CC1)CCC2`, the Inhibition came to 98% in the experiment on Plasmodium falciparum [1], 76% in the experiment on Plasmodium falciparum [2] and 7% in the experiment with HepG2.
For the compound `CCCNC[C@@H](O)[C@H](Cc1ccccc1)NC(=O)c1cc(NCC)cc(N2CCCC2=O)c1`, the Inhibition with Plasmodium falciparum [1] was 100%; in the experiment on Plasmodium falciparum [2] it was 76%; in the experiment with HepG2, 0%.
Taken in the same sequence, the figures for `CC(NC(=O)c1ccc(O)c(-c2ccc(Cl)c(Cl)c2)c1)C(=O)NC1CCCCC1` (stereo not given) were 96%, 82% and 0%.
Taken in the same sequence, the figures for `CCC(C)c1ccc(Nc2nc(C)cc(N(CC)CCCN3CCCCC3)n2)cc1.O=C(O)C(F)(F)F` (stereo not given) were 100%, 83% and 55%.
Consider `O=C(Nc1cc(C(F)(F)F)cc(C(F)(F)F)c1)NC(CCCN1CCC2(CC1)OCc1ccccc12)c1ccc(Cl)c(Cl)c1` (stereo not given), for which the figures for the Inhibition in the experiment with Plasmodium falciparum [1], in the experiment on Plasmodium falciparum [2] and with HepG2 were 94%, 87% and 26%, respectively.
Taken in the same sequence, the figures for `COc1cc(NCCCNCC2c3ccccc3Oc3ccccc32)nc2ccccc12.O=C(O)C(F)(F)F` were 99%, 66% and 99%.
Taken in the same sequence, the figures for `Cc1cc(Nc2ccc(C(C)(C)C)cc2)c2[nH]ncc2n1.Cl` were 83%, 63% and 31%.
Taken in the same sequence, the figures for `Br.CC1(C)N=C(N)N=C(N)N1OCC1COc2ccccc2O1` (stereo not given) were 96%, 66% and 56%.
Regarding `FC(F)(F)c1ccc(Nc2nnnc3ccccc23)cc1`, the results for the Inhibition in the experiment on Plasmodium falciparum [1], in the experiment on Plasmodium falciparum [2] and in the experiment on HepG2 were 90%, 82% and 3%, respectively.
Taken in the same sequence, the figures for `OCCOCn1cnc2cnc(N[C@H]3OC[C@H](O)[C@@H](O)[C@@H]3O)nc21` were 82%, 0% and 42%.
In the case of `CC(N)(Cc1ccc(O)cc1)c1nnn[nH]1` (stereo not given), the Inhibition is given as 93% with Plasmodium falciparum [1], 2% in the experiment on Plasmodium falciparum [2] and 7% in the experiment with HepG2.
Regarding `COc1ccc(NC(=O)Nc2ccc(Nc3nc(C)cc(N4CCCC4)n3)cc2)cc1`, the Inhibition turned out to be 100% in the experiment with Plasmodium falciparum [1], 100% in the experiment on Plasmodium falciparum [2] and 14% with HepG2.
Take `O=C(Nc1ccc(Cl)cc1)c1ccc(S(=O)(=O)NCC2CCN(CC3CCCCC3)CC2)cc1.O=C(O)C(F)(F)F`: the results for the Inhibition in the experiment on Plasmodium falciparum [1], with Plasmodium falciparum [2] and in the experiment with HepG2 were 93%, 8% and 40%, respectively.
As to `CC(C(=O)N1CCCC1)N1CCN(C(c2ccccc2)c2ccccc2)CC1` (stereo not given), the Inhibition came to 82% with Plasmodium falciparum [1], 56% in the experiment with Plasmodium falciparum [2] and 0% in the experiment on HepG2.
Taken in the same sequence, the figures for `COc1ccc2nccc([C@@H](O)CN3CCC(NC(=O)c4ccc(C5(C(F)(F)F)N=N5)cc4)CC3)c2c1` were 97%, 41% and 8%.
With `COc1ccc(-c2csc3nc(C)nc(Cl)c23)cc1OC`, the values for the Inhibition with Plasmodium falciparum [1], in the experiment on Plasmodium falciparum [2] and in the experiment with HepG2 were 97%, 95% and 0%, respectively.
Take `O=C(/C=C/c1ccc(Cl)cc1)NCCCCCN1CCCC(C(=O)Nc2cccc(Cl)c2)C1` (stereo not given): the Inhibition with Plasmodium falciparum [1] stood at 96%; in the experiment on Plasmodium falciparum [2], 4%; in the experiment with HepG2, 21%.
Taken in the same sequence, the figures for `Fc1cccc(COc2ccc(Nc3ncnc4cc(/C=C/[C@@H]5CCCN5)sc34)cc2Cl)c1` were 100%, 56% and 17%.
Taken in the same sequence, the figures for `CSc1cccc(NC(=O)Nc2ccc(I)c(OCCN(C)C)c2)c1` were 97%, 19% and 14%.
Turning to `O=C(NCc1cccc2ccccc12)[C@@H]1CCCN1C(=O)c1ccc(O)c(-c2ccc(Cl)c(Cl)c2)c1`, the Inhibition with Plasmodium falciparum [1] turned out to be 98%; in the experiment with Plasmodium falciparum [2] it was 71%; with HepG2, 0%.
Consider `CN(C(=O)/C=C/c1c(Cl)cccc1Cl)C1CCN(CCCCCNC(=O)/C=C/c2ccc(Cl)c(Cl)c2)CC1`, for which the Inhibition with Plasmodium falciparum [1] was 92%; in the experiment on Plasmodium falciparum [2] it was 62%; with HepG2 it was 78%.
Take `FC(F)(F)c1ccc2[nH]c(-c3ccc(-c4cccc(CN5CCN(c6ccncc6)CC5)c4)cc3)nc2c1.O=C(O)C(F)(F)F`: the Inhibition in the experiment with Plasmodium falciparum [1] is 100%; with Plasmodium falciparum [2], 99%; in the experiment on HepG2, 82%.
As for `Cc1cc(N/N=C/c2ccccc2[N+](=O)[O-])c2ccc(F)cc2n1`, the results for the Inhibition in the experiment on Plasmodium falciparum [1], with Plasmodium falciparum [2] and with HepG2 were 100%, 100% and 32%, respectively.
As for `OC(CNc1ccnc(Nc2ccc(Cl)cc2)n1)c1ccc(C(F)(F)F)cc1` (stereo not given), the figures for the Inhibition with Plasmodium falciparum [1], in the experiment on Plasmodium falciparum [2] and with HepG2 were 100%, 94% and 0%, respectively.
Taken in the same sequence, the figures for `O=C(Nc1ccc(-c2nc3ccc(NC(=O)c4ccc(Br)cc4)cc3[nH]2)cc1)c1ccc(Br)cc1` were 98%, 4% and 40%.
Taken in the same sequence, the figures for `Cc1nc2ccc([N+](=O)[O-])cc2c(=O)n1OCc1ccccc1` were 98%, 0% and 2%.
